Source: PubChem
SENP7 inh: blocks the human protease SENP7 | 330,000 tested, 1.5% active | inhibition, % at 5 µM | recombinant SENP7, Z-RLRGG-aminoluciferin luminescence, 40 min;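 active = inhibition above about 50% at the single test dose, limit read from the data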;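 also: plate controls were DMSO with enzyme for no effect and no enzyme buffer wells for full effect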
Target sequence (Q9BQF6 706-1050 limits assumed): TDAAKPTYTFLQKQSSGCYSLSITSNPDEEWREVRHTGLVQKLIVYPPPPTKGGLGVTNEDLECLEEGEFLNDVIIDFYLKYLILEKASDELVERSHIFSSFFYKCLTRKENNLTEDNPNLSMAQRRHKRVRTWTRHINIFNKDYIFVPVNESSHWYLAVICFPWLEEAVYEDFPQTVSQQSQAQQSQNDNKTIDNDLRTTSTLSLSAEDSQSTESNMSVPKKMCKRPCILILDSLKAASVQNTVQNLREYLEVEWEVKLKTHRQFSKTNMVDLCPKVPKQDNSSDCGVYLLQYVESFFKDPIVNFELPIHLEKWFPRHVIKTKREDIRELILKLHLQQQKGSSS
SENP8 block-1: inhibitors of human SENP8 protease; Q96LD8; recombinant SENP8, Nedd8 substrate fluorescence; inhibition, % at 20 µM; 360,000 tested, 0.64% active; AID 602440; in the data active = inhibition mostly above about 40%, no sharp cut-off; inactive = mostly below about 27%
PPC-1+TRAIL kill: PPC-1 cancer cell killing with TRAIL present. AID 1443. cell killing (% activity), % at 4 µM or 5 µM. PPC-1 cells + TRAIL, ATPLite viability luminescence. 220,000 tested, 0.41% active;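 active = cell killing above 50% in the first pass at 4 µM, then a duplicate retest at 5 µM averaging 50% or more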;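 also: plate controls were cells with TRAIL plus DMSO for no effect and medium-only wells lacking cells for full effect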
SENP8 block-2: inhibitors of human SENP8 protease | 330,000 tested, 1.2% active | inhibition, % at 10 µM | purified SENP8, Z-RLRGG-aminoluciferin cleavage, luminescence | Q96LD8 | AID 2540; in the data active = inhibition above about 50%
TRAIL sens C8: caspase-8 TRAIL sensitization; NB7+C8 cells + TRAIL, ATPlite viability luminescence; 360,000 tested, 1% active; inhibition (viability loss, TRAIL sensitization), % at 10 µM;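 active = compounds causing at least 50% loss of cell viability in the single-dose screen, relative to plate controls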
SENP6 block: inhibitors of human SENP6 protease; Q9GZR1; Recombinant SENP6 catalytic domain, aminoluciferin luminescence; inhibition, % at 10 µM; 330,000 tested, 1.8% active;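 active = inhibition above about 50% at the single tested dose, limit read from the data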;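 also: plate controls were DMSO wells with enzyme for no effect and DMSO wells lacking enzyme for full effect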
PPC1 cytotox: kills PPC-1 cells; cytotoxicity, % at 5 µM; 1,200 tested, 50% active; shares compounds with PPC-1+TRAIL kill; PPC-1 viability, ATPlite luminescence, overnight;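 active = reconfirmed compounds whose average cytotoxicity reaches 50% or more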;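 also: 0% = DMSO-treated cells and 100% = wells holding medium but no cells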
SENP8 confirm: confirmation of human SENP8 protease inhibitors | shares compounds with SENP7 inh | Recombinant SENP8, Z-RLRGG-aminoluciferin luminescence, 60 min | 6,200 tested, 40% active | inhibition, % at 12.5 µM;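 active = mean inhibition across replicates above about 50%, limit read from the data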
SENP6 conf: confirmation of human SENP6 protease inhibitors | shares compounds with SENP7 inh | recombinant SENP6, Z-RLRGG-aminoluciferin luminescence | inhibition, % at 12.5 µM | 6,200 tested, 58% active | AID 488915
SENP7 conf: confirmation of human SENP7 protease inhibitors; shares compounds with SENP7 inh; recombinant SENP7, Z-RLRGG-aminoluciferin luminescence, 40 min; inhibition, % at 12.5 µM; 6,200 tested, 69% active; AID 488917
Casp3 SENP sel: inhibits human caspase-3 in SENP selectivity test; AID 488918; 6,200 tested, 60% active; shares compounds with SENP7 inh; inhibition, % at 12.5 µM; purified caspase-3, Z-DEVD-aminoluciferin luminescence, 60 min;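 active = mean inhibition above about 50%, limit read from the data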;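 also: plate controls were enzyme with DMSO for no effect and wells without caspase-3 for full effect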
Target sequence (P42574 28-227 limits assumed): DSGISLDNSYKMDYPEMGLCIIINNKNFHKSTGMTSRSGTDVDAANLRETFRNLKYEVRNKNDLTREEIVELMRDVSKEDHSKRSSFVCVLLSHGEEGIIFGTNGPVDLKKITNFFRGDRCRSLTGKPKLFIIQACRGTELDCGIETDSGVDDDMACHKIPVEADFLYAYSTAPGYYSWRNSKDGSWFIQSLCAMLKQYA
SENP luc ctr: interferes with luciferase luminescence in SENP counter-screen; shares compounds with SENP7 inh; Pre-incubated SENP8/Z-RLRGG-aminoluciferin, luciferase luminescence interference; inhibition, % at 12.5 µM; 6,200 tested, 39% active;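 active = mean inhibition above about 50% when retested at one dose, limit read from the data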;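 also: plate controls were DMSO wells with completed reaction for no effect and substrate without enzyme for full effect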
* hit, by the source's call. An excerpt weighted towards active compounds, which were near 3% of everything screened.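 The calls were made as follows, unless noted: active = mean inhibition above about 50% in the one-dose retest (limit read from the data); inactive = the rest.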

Screening CN(C)c1ccc(/C=C/C=C/c2sc3ccccc3[n+]2C)cc1 returned SENP7 inh 7, SENP8 block-1 20, PPC-1+TRAIL kill 45, SENP8 block-2 4, TRAIL sens C8 33 and SENP6 block 4.
For CN1C(=O)C(C2c3ccccc3C(=O)N2Cc2ccccc2)C(=O)N(C)C1=O (stereo not given) the results were SENP7 inh 7, SENP8 block-1 8, PPC-1+TRAIL kill -3, SENP8 block-2 -7, TRAIL sens C8 -5, SENP6 block -14 and PPC1 cytotox -4.
`Nc1c2c(nc3sc4c(c13)CCCC4)CCCCC2` gave SENP7 inh 72*, SENP8 block-1 13, PPC-1+TRAIL kill 8, SENP8 block-2 69*, TRAIL sens C8 34, SENP6 block 81*, SENP8 confirm 17, SENP6 conf 19, SENP7 conf 47, Casp3 SENP sel 50* and SENP luc ctr 9.
For CC1CN(c2ccc([N+](=O)[O-])c3cccnc23)CC(C)N1 (stereo not given) the results were SENP7 inh -1, SENP8 block-1 39, PPC-1+TRAIL kill 14, SENP8 block-2 -3, TRAIL sens C8 -1 and SENP6 block 4.
`CCC(CO)NC(=O)C1C=C2c3cccc4[nH]cc(c34)CC2N(C)C1` (stereo not given) gave SENP7 inh -6, SENP8 block-1 -394, PPC-1+TRAIL kill 8, SENP8 block-2 4, TRAIL sens C8 4 and SENP6 block 13.
`COc1ccc(/C=N\N=C(N)N)cc1` gave SENP7 inh 3, SENP8 block-1 14, PPC-1+TRAIL kill 12, SENP8 block-2 2, TRAIL sens C8 -2 and SENP6 block 9.
`O=C1C(=O)c2ccccc2-c2ccccc21` gave SENP7 inh 97*, SENP8 block-1 108*, PPC-1+TRAIL kill 68*, SENP8 block-2 93*, TRAIL sens C8 95*, SENP6 block 97* and PPC1 cytotox 63*.
`CC12CC[C@H]3[C@@H](CCC4(O)C[C@H](O)CCC34/C=N/NC(=O)Cc3ccccc3)C1(O)CCC2C1=CC(=O)OC1` (stereo not given in full) gave SENP7 inh -5, SENP8 block-1 6, PPC-1+TRAIL kill -2, SENP8 block-2 2, TRAIL sens C8 9 and SENP6 block 8.
For CCOc1ccc(-n2c(-c3cccs3)nc3ccccc3c2=O)cc1 the results were SENP7 inh -4, SENP8 block-1 -2, PPC-1+TRAIL kill 9, SENP8 block-2 -4, TRAIL sens C8 -2 and SENP6 block 3.
CC(C)CNC(=O)c1c(N)n(Cc2ccc3c(c2)OCO3)c2nc3ccccc3nc12 was read as SENP7 inh 73*, SENP8 block-1 -323, PPC-1+TRAIL kill 0, SENP8 block-2 91*, TRAIL sens C8 1, SENP6 block 91*, SENP8 confirm 13, SENP6 conf 21, SENP7 conf 19, Casp3 SENP sel 10 and SENP luc ctr 3.
`CC(C)N1CCN(Cc2ccc3c(c2)OCCO3)CC1CCO` (stereo not given) gave SENP7 inh -14, SENP8 block-1 20, PPC-1+TRAIL kill -9, SENP8 block-2 -9, TRAIL sens C8 -6, SENP6 block -44 and PPC1 cytotox -6.
For CN1CCN(c2ccc([N+](=O)[O-])c3no[n+]([O-])c23)CC1 the results were SENP8 block-1 69*, PPC-1+TRAIL kill 78*, TRAIL sens C8 95* and PPC1 cytotox 80*.
`CN1C(=O)C(C2c3ccccc3C(=O)N2Cc2ccc([N+](=O)[O-])cc2)C(=O)N(C)C1=O` (stereo not given) gave SENP7 inh -3, SENP8 block-1 16, PPC-1+TRAIL kill 21, SENP8 block-2 -13, TRAIL sens C8 -14 and SENP6 block -12.
Screening Fc1ccc(N2Cc3ccccc3-n3nncc3C2)cc1 returned SENP8 block-1 14 and TRAIL sens C8 20.
`COc1ccccc1N=Cc1c(O)n(C)c(=O)n(C)c1=O` gave SENP7 inh 56*, SENP8 block-1 -320, PPC-1+TRAIL kill 1, SENP8 block-2 11, TRAIL sens C8 -4, SENP6 block 63*, SENP8 confirm 11, SENP6 conf 28, SENP7 conf 73*, Casp3 SENP sel 46 and SENP luc ctr 59*.
Screening CC(C)CCNC(=O)c1c(N)n(Cc2ccc3c(c2)OCO3)c2nc3ccccc3nc12 returned SENP7 inh 58*, SENP8 block-1 -257, PPC-1+TRAIL kill 9, SENP8 block-2 82*, TRAIL sens C8 12, SENP6 block 72*, SENP8 confirm -10, SENP6 conf 5, SENP7 conf -4, Casp3 SENP sel 5 and SENP luc ctr -9.
For COc1ccc(Cn2c(N)c(C(=O)NCc3ccco3)c3nc4ccccc4nc32)cc1OC the results were SENP7 inh 38, SENP8 block-1 -493, PPC-1+TRAIL kill -4, SENP8 block-2 52*, TRAIL sens C8 -11, SENP6 block 74*, SENP8 confirm 6, SENP6 conf 11, SENP7 conf 11, Casp3 SENP sel 4 and SENP luc ctr 1.
CCOc1ccc(C2CC(c3c(O)n(C)c(=O)n(C)c3=O)=NN2)cc1 (stereo not given) was read as SENP7 inh 29, SENP8 block-1 -3, PPC-1+TRAIL kill 69*, SENP8 block-2 20, TRAIL sens C8 74*, SENP6 block 40 and PPC1 cytotox 71*.
Cc1cccc(CN(C)C)c1OC(=O)N(C)C was read as SENP7 inh 8, SENP8 block-1 10, PPC-1+TRAIL kill 1, SENP8 block-2 1, TRAIL sens C8 -4, SENP6 block -18 and PPC1 cytotox 8.
For CCCNC(=O)c1c(N)n(Cc2ccc3c(c2)OCO3)c2nc3ccccc3nc12 the results were SENP7 inh 19, SENP8 block-1 -273, PPC-1+TRAIL kill 14, SENP8 block-2 53*, TRAIL sens C8 0, SENP6 block 54*, SENP8 confirm -21, SENP6 conf -8, SENP7 conf 4, Casp3 SENP sel -2 and SENP luc ctr -2.
